Compounds with a hit are over-represented: about 19% of the library has one in this group of screens.
TDP1 cell noCPT = qHTS for Inhibitors of human tyrosyl-DNA phosphodiesterase 1 (TDP1): qHTS in cells in absence of CPT; DT40 Tdp1-/- hTDP1 cells, no CPT, ATP luminescence, 48 h; Potency, µM (titrated, usually from 46.2 µM), inactives show at the top dose activity change, negative = growth inhibition, hits mostly inhibitors; 15% of 420,000 active; AID 686978, 2013; also: potency is read from the fitted curve at half-maximal effect; nearly all actives have a fitted effect of over 55% in size
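No-CPT arm: Tdp1-/-;hTDP1 DT40 cells (400/well) plus compounds, incubated ≥48 hr at 37 °C. Readout CellTiter-Glo luminescence.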
TDP1 cell CPT = qHTS for Inhibitors of human tyrosyl-DNA phosphodiesterase 1 (TDP1): qHTS in cells in presence of CPT. chicken DT40 Tdp1-/-;hTDP1 cells + 20 nM CPT, ATP luminescence, 48 h. Potency, µM (doses to about 46.2 µM), for the others: top-dose activity change, negative = growth inhibition, hits mostly inhibitors. 12% of 420,000 active; also: potency is read from the fitted curve at half-maximal effect; nearly all actives have a fitted effect of over 55% in size
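Cell growth measured by CellTiter-Glo luminescence after a minimum 48 h, 37 C compound exposure with 20 nM CPT in Tdp1-knockout DT40 cells stably expressing hTDP1, seeded 400/well; qHTS titration format.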
HT1080-NT tox = qHTS for induction of synthetic lethality in tumor cells producing 2HG: qHTS for the HT-1080-NT fibrosarcoma cell line; HT-1080-NT fibrosarcoma viability, CellTiter-Glo ATP luminescence, 48 h; Potency, µM (series often up to 46.1 µM), for the others: at the top dose activity, negative = less viability, actives largely listed as cytotoxic; 1.6% of 360,000 active; AID 686970, 2013;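 also: NT is the 2HG producing partner of a matched IDH1 knockdown line; potency is read from the fitted curve at half-maximal effect; 0% = DMSO-treated cells and -100% = media-only wells without cells; nearly all actives have a fitted effect of over 55% in size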
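Read-out is CellTiter-Glo luminescence after 10 minutes at room temperature, following 48 hours' compound treatment of HT-1080-NT cells (750 cells/well, RPMI, 5% FBS, 37 degrees C).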
HT1080 IDH1KD tx = qHTS for induction of synthetic lethality in tumor cells producing 2HG: qHTS for the HT-1080-IDH1KD cell line. HT-1080 IDH1 knockdown viability, ATP luminescence, 48 h. Potency, µM (series often up to 46.1 µM), inactives show top-dose activity, negative = toxicity, usual class: cytotoxic. 2% of 360,000 active;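 also: potency is read from the fitted curve at half-maximal effect; 0% = DMSO wells and -100% = cell-free medium wells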
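CellTiter-Glo luminescence after 48 h compound exposure at 37 degrees C of IDH1-knockdown HT-1080 cells in 5% FBS RPMI. %Activity scaled between DMSO wells and cell-free media wells, with curves fitted and assigned curve classes.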
IL-1B inflam inh = qHTS for Inhibitors of Inflammasome Signaling: IL-1-beta AlphaLISA Primary Screen; activity change, % at 57.5 µM; THP-1 LPS/ATP IL-1B secretion, AlphaLISA, 16 h; hits give low values; 4.7% of 360,000 active; in the data active = activity change below about -50%; inconclusive = mostly about -30% to -49%
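THP-1 cells pretreated 1 hr with compounds (up to 57.5 uM final), then stimulated with LPS (250 ng/mL final) plus ATP (1.25 mM final); secreted IL-1B measured by AlphaLISA after 16 hr, decreased signal indicating inhibition.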
ELG1 repair inh = qHTS screen for small molecules that inhibit ELG1-dependent DNA repair in human embryonic kidney (HEK293T) cells expressing luciferase-tagged ELG1 | HEK293T ELG1-luciferase reporter, luminescence, 16 h; DNA damage induced by 5-fluorouridine | Potency, µM (top dose mostly 46.1 µM), for inactives: top-dose activity change, negative = inhibition, usual class: inhibitors | 2.3% of 330,000 active; also: potency is read from the fitted curve at half-maximal effect; nearly all actives have a fitted effect of over 55% in size
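Luminescence from the luciferase reporter, measured 30 min after ONE-Glo reagent at room temperature, was the read-out. Beforehand, 2,000 cells per well were exposed for 16 hr at 37 °C to 5-fluorouridine together with compound or vehicle.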
* marks the source's active call; other numbers are inactive results; i = inactive; ? = inconclusive; · = no result shown; ! = a repeat was not active; [ ] = remark or other dose. Unless noted, calls follow the shape of the dose curve; as a rule, active = well fitted curve in the direction sought with a large enough effect; inconclusive = small, poorly fitted or top-dose-only effect, or another doubt; inactive = no such curve, though single readings can be large; an effect the other way counts as inactive or inconclusive. Unless noted, % is scaled to controls: 0 for no effect and ±100 for the full control effect.

SMILES | TDP1 cell noCPT | TDP1 cell CPT | HT1080-NT tox | HT1080 IDH1KD tx | IL-1B inflam inh | ELG1 repair inh
O=C(Sc1nnc(-c2ccccc2)o1)N1c2ccccc2Sc2ccccc21 | 18.4µM* | 20.6µM* | 5.6% | 3.0% | -17.3 | 1.0%
O=C(CC1OC(=O)c2ccccc21)Nc1cccc(S(=O)(=O)N2CCCCCC2)c1 (stereo not drawn) | ? | ? | 1.0% | -2.8% | -3.5 | ?
Cc1cccn2c(=O)c(C(=O)NC(C)c3ccccc3)c(O)nc12 (stereo not drawn) | ? | 18.4µM* | · | · | · | ·
CN1OC[C@@H]2CN(Cc3cc(Cl)cc(Cl)c3)[C@H](c3cccc(-c4ccc(C#N)cc4)c3)C[C@@H]21 | ? | 20.6µM* | -7.1% | -0.7% | ? | ·
COc1ccc(N2CCN(C(=O)COC(=O)[C@@H](NC(=O)OCc3ccccc3)C(C)C)CC2)cc1 | ? | ? | 8.2% | 8.0% | 24.5 | ·
COc1ccc(S(=O)(=O)N2CCOCC2)cc1NC(=O)CSc1nnc2ccccn12 | · | · | · | · | · | 2.3%
COc1ccc(S(=O)(=O)c2cn(C)c3cc(N4CCCC4)c(F)cc3c2=O)cc1 | 23.1µM* | ? | · | · | · | ·
CC(=O)Nc1cccc(Oc2nc(NCCN(C)C)nc3ccsc23)c1 | -19.4% | -7.8% | -14.7% | -14.8% | -15.6 | ·
CC1(C)NC(=O)N(CC(=O)N2CCN(c3cccc(C(F)(F)F)c3)CC2)C1=O | ? | ? | 2.8% | -0.2% | 9.5 | ?
COc1ccc(OC)c(C=NNC(=O)NN=Cc2cc(OC)ccc2OC)c1 | 25.9µM* | ? | -4.0% | 1.7% | -10.6 | ·
Cc1nc(N2CCc3ccccc3C2)[nH]c(=O)c1Cc1ccccc1 | -11.4% | -2.1% | 3.8% | 2.8% | -1.5 | -2.3%
CCOc1ccc(-c2nnc(-c3ccccc3)o2)cc1 | ? | -1.3% | -15.2% | -7.1% | ? | ?
CC1=C(C(=O)OC2CCCC2)C(c2c(Cl)cccc2Cl)CC(=O)N1 (stereo not drawn) | 25.9µM* | ? | · | · | · | ·
O=C(NCC(c1cccs1)S(=O)(=O)c1cccs1)c1ccccc1F (stereo not drawn) | ? | -10.7% | · | · | · | ·
O=c1c2ccccc2n2c(-c3ccccc3F)nnc2n1CCc1ccccc1 | 18.4µM* | ? | · | · | · | ·
CC(C)CN(CCNC(=O)c1cn(C)c2ccc(S(=O)(=O)N3CCCCCC3)cc2c1=O)CC(C)C | -27.8% | 7.4% | · | · | · | ·
COc1ccc2sc(/C=C/c3ccccc3O)[n+](C)c2c1 | 14.6µM* | 23.1µM* | 9.4% | 6.7% | ? | -0.3%
COc1ccc(N2CC(NC(=O)N3CCc4ccccc43)CC2=O)cc1OC (stereo not drawn) | 0.1% | -9.0% | 0.0% | -11.3% | 24.3 | -6.2%
CO/N=C/c1ccc(N2CCN(C(=O)c3ccc(F)cc3)CC2)c([N+](=O)[O-])c1 | 14.6µM* | 14.6µM* | 6.3% | -12.8% | -7.6 | ?
CN(CCO)c1ccc2c(c1)OC[C@@H](Cc1ccccc1)NS2(=O)=O | -22.2% | -8.7% | 13.4% | 7.3% | 41.4 | ·
COc1ccc(CCNC(=O)c2ccc(-c3ccc([N+](=O)[O-])cc3Cl)o2)cc1OC | 8.2µM* | 7.31µM* | -21.9% | -28.7% | ? | 18.4µM*
O=C(O)C1CCN(S(=O)(=O)Cc2ccccc2)CC1 | 10.7% | -1.1% | 8.7% | 10.8% | -13.6 | -0.1%
O=S1(=O)CCOC[C@H](c2ccccc2)N1Cc1ccc(F)cc1 | 11.2µM* | ? | · | · | · | ·
S=C1Cc2ccccc2N1 | 0.731µM* | 0.92µM* | 4.61µM* | 5.17µM* | -101.4* | ?
Cc1cccc(C(=O)NCC(=O)OCc2cc(=O)n3nc(C4CCCCC4)sc3n2)c1 | 1.2% | 1.5% | · | · | · | ·
SMILES | TDP1 cell noCPT | TDP1 cell CPT | HT1080-NT tox | HT1080 IDH1KD tx | IL-1B inflam inh | ELG1 repair inh
COC(=O)[C@@]12C[C@@H](CC(=O)N3CCCCC3)C(=O)N(Cc3ccccc3)C1=CCC(C)(C)C2 | 18.4µM* | ? | -2.1% | -7.4% | -18.8 | ·
CN1CCN(CC2(O)CCN(S(=O)(=O)c3ccc(Cl)cc3)CC2)CC1 | -28.1% | -4.5% | -5.8% | 0.7% | -6.6 | -4.5%
COc1ccc(OC)c(CCNC(=O)c2ccc3c(c2)N(Cc2ccc(F)cc2)CCS3)c1 | ? | 20.6µM* | -8.2% | -23.6% | 0.0 | ?
Cc1noc(C)c1S(=O)(=O)Nc1ccc(C(=O)N2CCN(c3cccc(Cl)c3)CC2)cc1 | -12.3% | -17.3% | -25.3% | -22.6% | 0.3 | -4.0%
Cc1cc(C)cc(C(=O)C[n+]2cccc(Br)c2)c1 | -7.0% | -10.8% | · | · | · | ·
CC1C(=O)N(Cc2cn(CCC3OCCCO3)nn2)CCS(=O)(=O)N1Cc1ccc(-c2cccc(CO)c2)cc1 (stereo not drawn) | ? | -21.9% | -0.5% | -2.7% | 86.8 | ·
COc1ccccc1C1CC(=O)NC(C)=C1C(=O)OCC(C)C (stereo not drawn) | 13µM* | 11.6µM* | -11.1% | -13.5% | 15.4 | -16.1%
CC(C)Cn1c(SCC(=O)N2CCN(S(=O)(=O)c3ccccc3)CC2)nc2ccccc21 | ? | 18.4µM* | -15.2% | -0.6% | -51.9* | ?
Cc1ccc(C)c(Nc2nc3c(S(=O)(=O)c4ccc(C(C)C)cc4)nnn3c3ccsc23)c1 | 20.6µM* | 14.6µM* | · | · | · | ·
O=C(Nc1ccc2c(c1)OCCO2)C1c2ccccc2OCC(=O)N1Cc1ccccc1 (stereo not drawn) | 1.1% | -21.9% | -4.1% | -10.9% | 6.0 | ·
O=C(CN1C(=O)c2ccccc2C1=O)Nc1cccc(O)c1 | 18.3% | 17.6% | 6.5% | 4.0% | 2.2 | 9.2%
COc1cc2c(=O)c(S(=O)(=O)c3ccc(C)cc3)cn(Cc3cccc(C)c3)c2cc1OC | 16.4µM* | 16.4µM* | · | · | · | ·
COC(=O)c1ccc(CSc2nnc(NC(C)C)s2)o1 | -4.0% | -3.6% | 0.6% | 7.1% | 11.4 | 22.9%
CC(C)(C)S(=O)(=O)N1C[C@@H]2C(=CC[C@H]3C(=O)N(c4ccccc4)C(=O)[C@@H]23)[C@@H]1CCO | -24.7% | -25.5% | -3.1% | -3.3% | -2.2 | ·
